# Measurements as given in PubChem BioAssay (NCI).
# This is part of a sample that, as a whole, favours compounds with a hit. Of some 79,000 tested, about 15% had one in any assay. Values without a mark were called inactive. Rule as the data show it: active = growth inhibition above about 70%; inactive = the rest.
# Assay: NCI Yeast Anticancer Drug Screen. Data for the bub3 strain (AID 167)
# Conditions: S. cerevisiae bub3 mutant strain, at 50.0 µM, hits give high values
# Experimental: Growth inhibition of yeast strains with defined genetic alterations is measured as a screen for potential anti-cancer activity. Selected strains with alterations in DNA damage repair or cell cycle control were exposed to compounds and growth inhibition was measured relative to vehicle treated controls. The strain used in this assay is bub3
row,Compound,growth inhibition
1,COc1cc(CN2CCN(CCO)CC2)c(O)c(CN2CCN(CCO)CC2)c1,-5.45%
2,Cc1ccc(S(=O)(=O)N/N=C/c2ccccc2)cc1,8.7%
3,CCOC1=CC(=O)CCC1,-7.1%
4,N#COc1ccc(-c2ccccc2)cc1,-9.25%
5,COc1ccc(C2OC3=C(Nc4ccc([N+](=O)[O-])cc4N3)C2=O)cc1OC (stereo not given),-32.5%
6,CC1=CC(=O)N2[C@H](OC[C@@H]2C(C)C)O1,-20.2%
7,Cc1cnc(Cl)[nH]1 (tested in a mixture with another compound),14.8%
8,C1CCC2CC(NC3=NCCO3)CCC2C1 (stereo not given),22.2%
9,CN1c2cccc3cccc(c23)NC12CCCCC2,14.2%
10,OC(CBr)c1cc(-c2ccccc2)nc2c(Cl)cc(Cl)cc12 (stereo not given),11.8%
11,CSc1cc(/C=C/c2ccccc2)ccc1[N+](=O)[O-],14.3%
12,CC1=NN(C(=O)CC(=O)Nc2ccccc2C)C(=O)C1N=Nc1ccc(S(=O)(=O)c2ccc(N=NC3C(=O)N(C(=O)CC(=O)Nc4ccccc4C)N=C3C)cc2)cc1 (stereo not given),-8.75%
13,N#CC(c1ccccc1)[N+](=O)[O-] (stereo not given),-2.95%
14,S=c1nc(-c2cccnc2)[nH][nH]1,1.55%
15,Clc1ccc(C=Nc2ccccc2)c(Cl)c1,-2.75%
16,Nc1ccc(Cl)c(Cl)c1Cl,43.3%
17,COC(=O)c1ccccc1N=NNc1ccc2c(=O)c3ccccc3[nH]c2c1,11.6%
18,OC1OCC(COc2ccc(Cl)cc2)OC1O (stereo not given),-36.7%
19,C[C@@H](CC(=O)O)OC1OC(COC(=O)C(C)(C)C)C(OC(=O)C(C)(C)C)C(OC(=O)C(C)(C)C)C1OC(=O)C(C)(C)C (stereo not given in full),-15.5%
20,CCCSc1n[nH]c(=S)c2nc[nH]c12,-21.8%

row,Compound,growth inhibition
1,O=C(NCP(=O)(c1ccccc1)c1ccccc1)OCc1ccccc1,-12.5%
2,OC1CCC2OC12 (stereo not given),-1.3%
3,COCN1COCN(C)C1=O,23.9%
4,Nc1ccc2cc(S(=O)(=O)O)ccc2c1,0.95%
5,CCC(O)(c1ccc(OC)cc1)C(O)(CC)c1ccc(OC)cc1 (stereo not given),5.85%
6,COC(=O)Cc1ccc2c(c1)Sc1ccc(CC(=O)OC)cc1N2C,34.7%
7,CCCCC(=O)N[C@H]1C[C@H]2CC[C@@]1(C)C2(C)C,10.9%
8,CN(N)C(=O)Nc1ccc([N+](=O)[O-])cc1,12%
9,CCCCN=C(N)N=C(N)N,-5.15%
10,COc1cccc2c1N=c1c(Cl)c3c(c(Cl)c1O2)=Nc1c(OC)cccc1O3,-8.5%
11,CCOC(=O)c1cnc2[nH]ccn2c1=O,-6.55%
12,CCc1cccc(C)c1NC(=O)C(=O)Cc1nc2ccccc2s1,-58%
13,COc1ccc2c(c1)[n+]([O-])c(/C(C)=N/NC(=O)c1ccccc1O)c(C)[n+]2[O-],-3.35%
14,O=C1CCC(=O)N1c1ccc([I+]c2ccc(N3C(=O)CCC3=O)cc2)cc1,-0.8%
15,CCOC(=O)C1C(c2ccc(N(C)C)cc2)c2cc3c(cc2OC1(C)N1CCCC1)OCO3 (stereo not given),-3.15%
16,CSC1C(=O)Nc2ccccc21 (stereo not given),-34.5%
17,CCNC(=S)Nc1ccc(Cl)cc1,53.4%
18,COc1ccc(Nc2nc(C#N)c(N)s2)cc1,-27%
19,CC(=O)C(C)c1nc(=S)[nH]c(=S)[nH]1 (stereo not given),-1.35%
20,CC1(C)OCC2(CO1)CSCCCSCC1(COC(C)(C)OC1)CSCCCSC2,-25.5%
